# Source: PubChem (several laboratories)
# EBV LMP1 NFkB: inhibitors of Epstein-Barr LMP1-induced NF-kappaB reporter. AID 504558. LMP1-induced NF-kappaB luciferase reporter cells, luminescence. inhibition, % at 12.5 µM. hit rate 0.69% among 350,000; in the data active = inhibition above about 41%; inconclusive = no clear call, values can overlap the other calls;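 also: 0% = neutral control wells and 100% = reference inhibitor control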
# LGR2 antag: inhibitors of bursicon-induced Drosophila LGR2 receptor cAMP signaling | HEK293 LGR2, CRE-luciferase, bursicon-stimulated, 4 h | inhibition, % at 9.99 µM | hit rate 0.35% among 380,000;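 active = drop in luminescence signal, shown as inhibition above about 50% in the replicate tests, limit read from the data, passing the limit was not always enough; inconclusive = probably only some replicates passing the limit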;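 also: agonist challenge used bursicon conditioned medium at about half maximal strength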
# EWS-Fli inh: EWS/Fli transcriptional activity inhibition; A673 NR0B1-luciferase reporter, viability-normalised; inhibition, % at 12.6 µM; hit rate 0.67% among 350,000;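 active = mean inhibition of at least 50% after viability correction, with every replicate also passing that limit; inconclusive = mean reaches 50% but only one of two replicates passes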;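 also: firefly luciferase signal divided by Alamar Blue viability fluorescence both relative to DMSO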
# TROY signal inh: blocks TROY-dependent signaling in reporter cells; AID 1347056; Q293 LMP1-TROYcd NF-kB luciferase reporter, 4 h; hit rate 0.98% among 360,000; inhibition, % at 10 µM;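 active = compounds whose plate-normalised and pattern-corrected inhibition of the luciferase reporter signal at the single screening dose is 50% or more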
# TWEAK-Fn14 inh: TWEAK-Fn14 signaling inhibition; TWEAK-stimulated Fn14 reporter cells, luciferase luminescence, 8 h; inhibition, % at 10 µM; hit rate 2% among 360,000; in the data active = inhibition above about 50%
# The depositor's hits bear a star; ? = inconclusive; . = no result given. The list is not random: actives were taken first. Their share in the collection is about 2.5%.
SMILES,EBV LMP1 NFkB,LGR2 antag,EWS-Fli inh,TROY signal inh,TWEAK-Fn14 inh
COc1ccc(S(=O)(=O)NC(CC(=O)NCc2ccco2)C(C)C)cc1 (configuration not stated),84*,.,.,-5,-16
O=C(CCN1CCCCC1)NCC[C@H]1CC[C@@H](NC(=O)C2CC2)[C@H](CO)O1,.,-6,3,.,.
CCOCCCNC(=O)C(NC(=O)CNC(C)=O)c1ccc(C)cc1 (configuration not stated),-12,.,.,-10,73*
Cn1c(NCC(O)CO)nc2c1c(=O)n(Cc1ccc(Cl)c(Cl)c1)c(=O)n2C (configuration not stated),-3,.,.,5,10
COc1ccc(S(=O)(=O)Nc2ccc3c(c2)C(=O)N([C@H](C)CO)C[C@@H](C)[C@H](CN(C)C(=O)NC(C)C)OCCCC[C@@H](C)O3)cc1,.,-14,-2,.,.
Cc1cccc(C)c1NC(=O)CSC(=O)c1sc2ccccc2c1Cl,8,-3,4,59*,33
CCOC(=O)c1cn2nc(N3CCCCC3)ccc2n1,59*,88*,-116,71*,89*
CC(C)c1nnc(NC(=O)CCCC(=O)O)s1,4,.,.,.,76*
COc1ccc(CN(C)C[C@@H]2Oc3c(NC(=O)C4CCOCC4)cccc3C(=O)N([C@@H](C)CO)C[C@H]2C)cc1,.,24,-7,.,.
O=c1cc2oc3cc(O)c(O)cc3c(-c3ccccc3O)c-2cc1O,12,.,.,4,31
Cc1ccc(-n2ncc(N(C)C)c(Cl)c2=O)cc1,12,.,.,22,55*
COc1cc(NC(=O)C2=C(N3CCOCC3)/C(=C\c3ccc(Cl)cc3Cl)CC2)cc(OC)c1OC,20,-8,14,34,52*
COc1ccc2cnn(Cc3ccccc3)c(=O)c2c1OC,3,.,.,51*,28
O=C(O)[C@H]1[C@H](CO)[C@H]2Cn3c(ccc(-c4ccccc4F)c3=O)[C@H]2N1C(=O)c1cnccn1,.,11,-4,.,.
CC(C)NC(=O)Nc1ccc2c(c1)C(=O)N([C@@H](C)CO)C[C@H](C)[C@H](CN(C)C(=O)Nc1ccccc1)O2,.,-4,-3,.,.
COc1ccc(-n2ncc(Cl)c(Cl)c2=O)cc1,.,106*,55*,56*,98*
C[C@@H]1CN([C@@H](C)CO)C(=O)c2cc(C3=CCCCC3)cnc2O[C@H]1CN(C)C(=O)c1ccncc1,.,7,-9,.,.
COc1cccc(F)c1C(C[N+](=O)[O-])c1c(N)n(C)c(=O)n(C)c1=O (configuration not stated),-7,64*,36,43,58*
CCOc1cc(/C=N/NC(=O)c2cc(-c3cccc(OC)c3)nc3ccccc23)ccc1O,.,-5,1,58*,78*
O=C(O)c1ccc(N2C(=O)CSC2=S)cc1,-10,26,4,37,68*
O=C(Nc1ncccc1O)c1ccc(OCC2CCCO2)cc1 (configuration not stated),76*,43,32,0,39
C[C@H]1CN([C@@H](C)CO)C(=O)Cc2cc(NC(=O)Cn3cnnn3)ccc2O[C@@H]1CN(C)Cc1ccc(Cl)c(Cl)c1,.,13,69*,.,.
COc1cc2c(cc1OC)/C(=C/c1ccc(Cl)cc1)C(=O)OC2,10,20,.,50*,25
O=C(c1ccc(S(=O)(=O)c2cccc(Cl)c2)c([N+](=O)[O-])c1)N1CCN(c2ccccn2)CC1,20,59*,2,58*,90*
C[C@@H](O)C#Cc1ccc([C@@H]2[C@H](CO)N3CCCCN(S(=O)(=O)Cc4ccccc4)C[C@@H]23)cc1,.,9,-6,.,.
SMILES,EBV LMP1 NFkB,LGR2 antag,EWS-Fli inh,TROY signal inh,TWEAK-Fn14 inh
NC(=O)c1ccc(-c2noc(-c3cccc(Cl)c3)n2)cc1,1,-21,-93,-64,-22
CCCc1[nH]nc2c1C(C1CCCCC1)C(C#N)=C(N)O2 (configuration not stated),-4,.,-9,7,55*
CCSc1nnc(NC(=O)CCn2c(=O)oc3ccccc32)s1,79*,.,13,-4,6
Cc1c(/C(O)=C2\C(=O)C(=O)N(CCN(C)C)C2c2ccco2)cnn1-c1ccccc1 (configuration not stated),14,.,.,4,42
CCc1nnc(NC(=O)CN2CCN(Cc3cccc(F)c3)CC2)s1,-3,-2,-7,-11,53*
O=C(Nc1ccc(Cl)cc1)c1ccco1,57*,-68,-82,-32,-5
CCOC(=O)CCC(=O)Nc1ncnc2c1C(c1ccccc1)c1c(ccc3ccccc13)O2 (configuration not stated),-2,25,-9,12,27
C[C@@H]1CN([C@H](C)CO)S(=O)(=O)c2ccc(C#Cc3ccccn3)cc2O[C@@H]1CN(C)C(=O)C1CC1,.,5,4,.,.
COc1ccc(N2CCN(C(=O)c3ccc(CS(=O)c4cccc(C)c4)o3)CC2)cc1 (configuration not stated),2,20,.,-25,0
CC(=O)CSc1ccc(-c2nc3ccccc3[nH]2)cn1,6,7,29,15,69*
CCN1CCN(C(=O)c2cnn3c(C(F)F)cc(-c4ccc(C)cc4)nc23)CC1,-13,.,.,4,-30
Cc1ccc(-c2ccc3c(c2)O[C@@H](CN(C)Cc2cccnc2)[C@H](C)CN([C@@H](C)CO)S3(=O)=O)cc1,.,16,22,.,.
Cc1cc(N2CCN(C)CC2)nc2ccc(NC(=S)N3CCCCCC3)cc12,0,-25,-2,28,-26
C/C=C(/C)C(=O)OC1CC(C)(C)C[C@H]2C3=CC[C@@H]4[C@@]5(C)CCC(O[C@@H]6O[C@@H](C(=O)O)[C@@H](O)C(O[C@@H]7OC[C@H](O)[C@@H](O)[C@@H]7O[C@@H]7OC(CO)C(O)[C@@H](O)[C@@H]7O)C6O[C@@H]6OC(CO)C(O)C(O)C6O)[C@@](C)(CO)[C@@H]5CC[C@]4(C)[C@]3(C)CC(O)[C@@]12CO (some centres not stated),4,.,.,0,-12
COc1ccc(C(CCNCc2ccc(OC(C)C)cc2)c2ccccc2OC)cc1 (configuration not stated),-10,0,58*,9,-17
COc1cc(/C=C/C(=O)Nc2ccc(OC)c(S(=O)(=O)N3CCOCC3)c2)ccc1OC(F)F,21,0,10,57*,50
Cc1ccc(C(=O)CN(CCC(=O)O)S(=O)(=O)c2ccc([N+](=O)[O-])cc2)cc1,1,-13,-6,6,-9
CCCNC(=O)N(C)C[C@H]1Oc2cc(C3=CCCCC3)ccc2S(=O)(=O)N([C@H](C)CO)C[C@@H]1C,.,9,12,.,.
CC(=O)N1[C@H](CO)[C@@H]2c3ccccc3N(C(=O)c3ccccc3)C[C@@H]21,.,5,4,.,.
O=C(C[C@@H]1CC[C@@H]2[C@H](COC[C@H](O)CN2Cc2ccc(Cl)cc2)O1)Nc1nccs1,.,3,-1,.,.
